Laboratory results published in the supplement of paper PMC9262897, “Low-cost anti-mycobacterial drug discovery using engineered E. coli” (Nature Communications, 2022).
Structures can show the parent of a compound that is named as a salt. ± gives the standard deviation of the averaged measurements.

Assays:
Assay in all cases: growth (OD600 after 10 h); higher = more growth (less inhibition)
[1] = test system: E. coli TESEC Alr+ wild-type control; details: compound 0.1 mM; raw OD600 reference: median of DMSO wells 0.241, cell-free background 0.041
Method: (§1)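 TESEC Mtb Alr E. coli, or the Alr+ wild-type control, in 384-well plates with Prestwick library compounds at 0.1 mM and 1% DMSO, across arabinose induction levels of 1E3 to 1E7 nM. Growth is read as OD600 after 10 h at 37 °C in triplicate biological replicates.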

E. coli TESEC Mtb Alr [2] = details: compound 0.1 mM
Method: as §1

E. coli TESEC Mtb Asd = details: compound 0.1 mM
Method: (§2)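 TESEC E. coli strains in which the native enzyme is deleted and replaced by arabinose-inducible Mtb Asd, DapB, CysH or TrpD, each grown in its selective medium. Strains were screened against the Prestwick library at 0.1 mM and 1% DMSO in 384-well format at low and high arabinose induction. Growth is read as OD600 after 10 h in triplicate.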

E. coli TESEC Mtb DapB = details: compound 0.1 mM
Method: as §2

[3] = test system: E. coli TESEC Alr+ wild-type control; details: compound 0.1 mM; raw OD600 reference: median of DMSO wells 0.49, cell-free background 0.052
Method: (§3)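 TESEC Mtb Alr E. coli (ΔaraC ΔtolC ΔentC Δalr ΔdadX, arabinose-inducible Mtb Alr) or the Alr+ wild-type control strain, grown in defined M9-fructose medium without D-alanine in 96-well plates with Prestwick library compounds at 0.1 mM and 1% DMSO. Low Alr induction is 0.1 µM arabinose and high induction is 10 mM arabinose.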

E. coli TESEC Mtb Alr [4] = details: compound 0.1 mM; remark: listed apart in the source
Method: as §3

[5] = arabinose 1000 nM, raw OD600 reference: median of DMSO wells 0.294, cell-free background 0.041
[6] = arabinose 10000 nM, raw OD600 reference: median of DMSO wells 0.264, cell-free background 0.041
[7] = arabinose 100000 nM, raw OD600 reference: median of DMSO wells 0.201, cell-free background 0.041
[8] = arabinose 1000000 nM, raw OD600 reference: median of DMSO wells 0.193, cell-free background 0.041
[9] = arabinose 10000000 nM, raw OD600 reference: median of DMSO wells 0.146, cell-free background 0.041
[10] = arabinose induction (level): High, raw OD600 reference: median of DMSO wells 0.331, cell-free background 0.041
[11] = arabinose induction (level): Low, raw OD600 reference: median of DMSO wells 0.417, cell-free background 0.041
[12] = arabinose induction (level): High, raw OD600 reference: median of DMSO wells […], cell-free background 0.041
[13] = arabinose induction (level): Low, raw OD600 reference: median of DMSO wells 0.227, cell-free background 0.041
[14] = arabinose 100 nM, raw OD600 reference: median of DMSO wells 0.413, cell-free background 0.052
[15] = arabinose 10000000 nM, raw OD600 reference: median of DMSO wells […], cell-free background 0.052

| Compound | growth [1] | growth (E. coli TESEC Mtb Alr [2]; [5]) | growth (E. coli TESEC Mtb Alr [2]; [6]) | growth (E. coli TESEC Mtb Alr [2]; [7]) | growth (E. coli TESEC Mtb Alr [2]; [8]) | growth (E. coli TESEC Mtb Alr [2]; [9]) | growth (E. coli TESEC Mtb Asd; [10]) | growth (E. coli TESEC Mtb Asd; [11]) | growth (E. coli TESEC Mtb DapB; [12]) | growth (E. coli TESEC Mtb DapB; [13]) | growth [3] | growth (E. coli TESEC Mtb Alr [4]; [14]) | growth (E. coli TESEC Mtb Alr [4]; [15]) |
| --- | --- | --- | --- | --- | --- | --- | --- | --- | --- | --- | --- | --- | --- |
| CC[C@H](c1ccc(O)cc1)[C@@H](CC)c1ccc(O)cc1 [Hexestrol] | 0.0495 ± 0.0091 | 0.048 ± 0.0092 | 0.0398 ± 0.00072 | 0.0479 ± 0.0054 | 0.0459 ± 0.0019 | 0.0616 ± 0.024 | 0.0495 ± 0.0033 | 0.0486 ± 0.0013 | 0.0653 ± 0.019 | 0.054 ± 0.0072 | 0.054 ± 0.0093 | 0.0666 ± 0.025 | 0.05173 ± 0.0004 |
| CN1CCN(C2=Nc3ccccc3Oc3ccc(Cl)cc32)CC1 [Loxapine succinate] | 0.166 ± 0.0027 | 0.182 ± 0.0068 | 0.194 ± 0.0033 | 0.189 ± 0.0039 | 0.12 ± 0.0061 | 0.158 ± 0.0041 | 0.201 ± 0.029 | 0.214 ± 0.021 | 0.19 ± 0.0079 | 0.248 ± 0.079 | 0.399 ± 0.0093 | 0.381 ± 0.017 | 0.224 ± 0.014 |
| CC(C)NCC(O)COc1ccc(COCCOC(C)C)cc1 (stereo not given) [Bisoprolol fumarate] | 0.227 ± 0.01 | 0.302 ± 0.01 | 0.254 ± 0.01 | 0.222 ± 0.032 | 0.192 ± 0.0099 | 0.14 ± 0.0055 | 0.391 ± 0.017 | 0.467 ± 0.07 | 0.184 ± 0.017 | 0.227 ± 0.027 | 0.448 ± 0.022 | 0.409 ± 0.016 | 0.37 ± 0.028 |
| CN(C)CCOc1ccc(/C(=C(/CCCl)c2ccccc2)c2ccccc2)cc1 [Toremifene] | 0.0414 ± 0.0014 | 0.04087 ± 0.0004 | 0.04003 ± 0.00032 | 0.0409 ± 0.00036 | 0.04023 ± 0.00025 | 0.04073 ± 0.00021 | 0.0528 ± 0.00055 | 0.057 ± 0.0021 | 0.0495 ± 0.0014 | 0.0508 ± 0.001 | 0.0478 ± 0.00064 | 0.0666 ± 0.015 | 0.0577 ± 0.0032 |
| CN(C)/N=N/c1[nH]cnc1C(N)=O [Dacarbazine] | 0.211 ± 0.0036 | 0.259 ± 0.0098 | 0.219 ± 0.012 | 0.197 ± 0.036 | 0.136 ± 0.0025 | 0.151 ± 0.0043 | 0.278 ± 0.036 | 0.362 ± 0.12 | 0.181 ± 0.012 | 0.213 ± 0.033 | 0.51 ± 0.11 | 0.405 ± 0.013 | 0.296 ± 0.024 |
| COc1ccc(Cl)cc1C(=O)NCCc1ccc(S(=O)(=O)NC(=O)NC2CCCCC2)cc1 [Glibenclamide] | 0.122 ± 0.0053 | 0.166 ± 0.035 | 0.146 ± 0.004 | 0.144 ± 0.0077 | 0.0688 ± 0.0014 | 0.125 ± 0.0025 | 0.154 ± 0.02 | 0.218 ± 0.015 | 0.158 ± 0.013 | 0.173 ± 0.014 | 0.355 ± 0.032 | 0.349 ± 0.12 | 0.0906 ± 0.0069 |
| CCCC(=O)Nc1ccc(OCC(O)CNC(C)C)c(C(C)=O)c1 (stereo not given) [Acebutolol hydrochloride] | 0.239 ± 0.008 | 0.305 ± 0.011 | 0.257 ± 0.0087 | 0.202 ± 0.014 | 0.174 ± 0.0073 | 0.1572 ± 0.0014 | 0.264 ± 0.04 | 0.413 ± 0.007 | 0.197 ± 0.025 | 0.265 ± 0.067 | 0.46 ± 0.044 | 0.411 ± 0.0058 | 0.354 ± 0.01 |
| Oc1ccc(C2CNCCc3c2cc(O)c(O)c3Cl)cc1 (stereo not given) [Fenoldopam] | 0.0924 ± 0.0031 | 0.0795 ± 0.0009 | 0.0538 ± 0.0026 | 0.0873 ± 0.0018 | 0.0562 ± 0.0034 | 0.086 ± 0.0096 | 0.113 ± 0.0085 | 0.126 ± 0.017 | 0.149 ± 0.035 | 0.135 ± 0.029 | 0.355 ± 0.023 | 0.104 ± 0.048 | 0.0738 ± 0.006 |
| CCCCN(CCCC)CCC(O)c1cc2c(Cl)cc(Cl)cc2c2cc(C(F)(F)F)ccc12 (stereo not given) [Halofantrine hydrochloride] | 0.24 ± 0.011 | 0.313 ± 0.006 | 0.31 ± 0.0059 | 0.2 ± 0.014 | 0.18 ± 0.0064 | 0.175 ± 0.0054 | 0.282 ± 0.059 | 0.457 ± 0.054 | 0.259 ± 0.018 | 0.291 ± 0.037 | 0.53 ± 0.019 | 0.452 ± 0.016 | 0.427 ± 0.019 |
| CN[C@@H]1[C@@H](O)[C@@H](O[C@@H]2[C@@H](O)[C@H](O[C@H]3OC(CN)=CC[C@H]3N)[C@@H](N)C[C@H]2N)OC[C@]1(C)O [Sisomicin sulfate] | 0.0439 ± 0.00085 | 0.04797 ± 0.00015 | 0.0404 ± 0.00055 | 0.0483 ± 0.00072 | 0.0422 ± 0.00046 | 0.0657 ± 0.002 | 0.075 ± 0.0066 | 0.107 ± 0.055 | 0.144 ± 0.032 | 0.0843 ± 0.01 | 0.198 ± 0.21 | 0.231 ± 0.15 | 0.3071 ± 0.0019 |
| CCOC(=O)OC(C)OC1=C(C(=O)Nc2ccccn2)N(C)S(=O)(=O)c2ccccc21 (stereo not given) [Ampiroxicam] | 0.228 ± 0.015 | 0.27 ± 0.0052 | 0.255 ± 0.0083 | 0.183 ± 0.018 | 0.165 ± 0.007 | 0.157 ± 0.0076 | 0.237 ± 0.034 | 0.339 ± 0.033 | 0.206 ± 0.024 | 0.266 ± 0.048 | 0.582 ± 0.1 | 0.415 ± 0.01 | 0.293 ± 0.019 |
| CC(=O)OCC(=O)[C@@]1(O)CC[C@H]2[C@@H]3CCC4=CC(=O)CC[C@]4(C)[C@@]3(F)[C@@H](O)C[C@@]21C [Fludrocortisone acetate] | 0.188 ± 0.0026 | 0.235 ± 0.021 | 0.255 ± 0.012 | 0.141 ± 0.0083 | 0.1074 ± 0.0007 | 0.128 ± 0.0027 | 0.249 ± 0.066 | 0.37 ± 0.092 | 0.188 ± 0.014 | 0.242 ± 0.039 | 0.459 ± 0.028 | 0.401 ± 0.0079 | 0.229 ± 0.02 |
| CC(C)(Oc1ccc(CCNC(=O)c2ccc(Cl)cc2)cc1)C(=O)O [Bezafibrate] | 0.249 ± 0.0031 | 0.296 ± 0.0036 | 0.237 ± 0.0024 | 0.208 ± 0.028 | 0.163 ± 0.0041 | 0.138 ± 0.0072 | 0.237 ± 0.074 | 0.298 ± 0.021 | 0.184 ± 0.012 | 0.216 ± 0.013 | 0.483 ± 0.015 | 0.43 ± 0.0059 | 0.322 ± 0.019 |
| O=C1C(CC[S+]([O-])c2ccccc2)C(=O)N(c2ccccc2)N1c1ccccc1 (stereo not given) [Sulfinpyrazone] | 0.167 ± 0.0026 | 0.244 ± 0.0079 | 0.241 ± 0.006 | 0.17 ± 0.01 | 0.151 ± 0.0048 | 0.146 ± 0.0031 | 0.26 ± 0.063 | 0.316 ± 0.087 | 0.182 ± 0.0043 | 0.203 ± 0.023 | 0.542 ± 0.093 | 0.38 ± 0.0087 | 0.33 ± 0.011 |
| CCN1CC(CCN2CCOCC2)C(c2ccccc2)(c2ccccc2)C1=O (stereo not given) [Doxapram hydrochloride] | 0.234 ± 0.0045 | 0.284 ± 0.0045 | 0.248 ± 0.004 | 0.199 ± 0.018 | 0.205 ± 0.016 | 0.1315 ± 0.0013 | 0.309 ± 0.091 | 0.426 ± 0.072 | 0.205 ± 0.018 | 0.243 ± 0.017 | 0.54 ± 0.012 | 0.394 ± 0.016 | 0.339 ± 0.014 |
